From PubChem BioAssay
Several values for one entry are separate records, joined by “and”; a condition that tells them apart may be missing. Identical values can stand only once. A structure can be active in one record and inactive in another. Activity calls are given as the source filed them. Unless noted, how the calls were made is not given here.

What was measured:
[1] = compounds altering circadian rhythm period length – cell-based, LOPAC library, luminescence reporter (AID 2774); details: circadian reporter cells, at 7 µM, actives lie on both sides;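 further: values are relative to mean of DMSO wells on each plate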
[2] = P. berghei load reduction in hepatocytes – cell-based, HepG2, luciferase luminescence, HepG2 viability, primary screen (AID 624349; in the data active means parasite load remaining mostly below about 12%, no sharp cut-off; inactive means mostly above about 10%;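 further: 100% = mean of DMSO negative control wells on the same plate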); details: P. berghei liver stage in HepG2, luciferase luminescence, concentration not given here; parasite load remaining: stronger effect = lower value; viability: measured here: HepG2 viability without parasites
[3] = system: Hepatitis C virus NS3 helicase; assay: blockers of NS3h binding to ssDNA – biochemical, fluorescence polarization, LOPAC1280 library, primary screen (AID 687035; in the data active means inhibition above about 37%); details: Purified HCV NS3 helicase, Cy5-dT15 ssDNA binding fluorescence polarization; stronger effect = higher value; concentration not given here
[4] = compounds altering Cy5-DNA-NS3h complex signal – biochemical, LOPAC1280, artefact control for HCV NS3 helicase inhibitor project (AID 687037); details: Cy5-DNA-NS3h complex fluorescence interference counterscreen
[5] = signal quenchers or enhancers, Cy5 substrate/SSB – biochemical, NIH Clinical Collection, E. coli SSB, artefact control for HCV NS3 helicase inhibitor project (AID 743268); details: Cy5-oligo bound E. coli SSB, fluorescence interference
[6] = system: Hepatitis C virus NS3 helicase; assay: blockers of NS3h binding to DNA – biochemical, fluorescence polarization, NIH Clinical Collection, primary screen (AID 743270); details: NS3 helicase binding to Cy5-dT15 DNA, stronger effect = higher value, concentration not given here
[7] = target: Single-stranded DNA-binding protein (Escherichia coli (strain K12)) (UniProt P0AGE0); assay: SSB-ssDNA binding inhibitors – biochemical, fluorescence polarization, NIH Clinical Collection, counter-screen for HCV NS3 helicase inhibitor project (AID 743271; in the data active means inhibition above about 28%); details: E. coli SSB-DNA binding, stronger effect = higher value, concentration not given here
[8] = compounds distorting NS3 helicase fluorescence signal – biochemical, NIH Clinical Collection, artefact control for HCV NS3 helicase inhibitor project (AID 743272); details: fluorescence interference counterscreen, HCV NS3 helicase assay; stronger effect = lower value;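 further: HCV NS3 helicase with a Cy5 labelled single stranded DNA probe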
[9] = system: Neuropilin-2 / VEGF-C interaction (human); assay: small molecules blocking Neuropilin-2/VEGF-C interaction – biochemical, microplate binding format, z-score (AID 743281); details: microplate NRP2/VEGF-C binding assay; stronger effect = lower value
[10] = Wnt pathway potentiators raising nuclear beta-catenin – imaging, WNT3A-conditioned medium, mouse C2C12, NPC library, primary screen (AID 1117326; in the data active means nuclear beta-catenin stimulation mostly above about 4.2%, no sharp cut-off; inactive means mostly below about 10%); details: stronger effect = higher value
[11] = compounds altering viability of human ES cells (AID 493140); details: human embryonic stem cell survival screen; stronger effect = higher value;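 further: cells exposed to compounds for four days before counting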

Row | SMILES | period change [1] | parasite load remaining [2] | viability [2] | inhibition [3] | fluorescence ratio (interference) [4] | fluorescence ratio [5] | inhibition [6] | inhibition [7] | fluorescence ratio [8] | z-score [9] | nuclear beta-catenin stimulation ([10]; at 10 µM) | nuclear beta-catenin stimulation ([10]; stimulation, at 2 µM) | survival [11]
1 | CC(=O)[C@]1(O)Cc2c(O)c3c(c(O)c2[C@@H](O[C@H]2C[C@H](N)[C@H](O)[C@H](C)O2)C1)C(=O)c1ccccc1C3=O | -1.6 h (inactive) | -0.405% (inactive) and 0.045% (active) | 2.19% and 69.5% | -1% (inactive) | 0.8 (active) | 0.31 (active) | 0.4% (inactive) | 14.5% (inactive) | 0.67 (active) | 1.07 (inactive) | 18.6% (active) | 94.8% | 
2 | CCN(CCCc1ccccc1)CCCc1ccccc1 |  |  |  |  |  |  |  |  |  |  | 1% (inactive) | 4.5% | 6.17 (inactive)
3 | C[C@H]1O[C@@H](n2cc(F)c(=O)[nH]c2=O)[C@H](O)[C@@H]1O | -0.1 h (inactive) | 43.4% (inactive) | 83% | -1% (inactive) | 1 (inactive) |  |  |  |  |  | 1.3% (inactive) | 0.4% | 
4 | CNC[C@H](O)c1ccc(O)c(O)c1 | 0.025 h (inactive) |  |  | -5% (inactive) | 1 (inactive) |  |  |  |  |  | 0.3% (inactive) | 0.2% | 
5 | Nc1ncnc2c1ncn2[C@@H]1O[C@H](COP(=O)(O)O)[C@@H](O)[C@H]1O |  | 75.5% (inactive) and 87.1% (inactive) | 125% and 81% |  |  |  |  |  |  |  | 2.4% (inactive) | 3.8% | 7.33 (inactive)
6 | CN(C)CC[C@@H](c1ccc(Br)cc1)c1ccccn1 | -0.05 h (inactive) | 84.6% (inactive) | 70.1% | 0% (inactive) | 1 (inactive) | 1.07 (inactive) | -2.77% (inactive) | -3.18% (inactive) | 0.87 (inactive) | -0.605 (inactive) | 1.1% (inactive) | -0.3% | 
7 | CC(=O)O[C@]1(C(C)=O)CC[C@H]2[C@@H]3C=C(Cl)C4=CC(=O)[C@@H]5C[C@@H]5[C@]4(C)[C@H]3CC[C@@]21C | 0.03 h (inactive) | 8.85% (inactive) | 69% | -1% (inactive) | 0.9 (inactive) |  |  |  |  |  | 1.2% (inactive) | 1.7% | 
8 | CC(C(=O)O)c1ccc(CC2CCCC2=O)cc1 (stereo unspecified) | -0.055 h (inactive) | 108% (inactive) | 79.1% | -4% (inactive) | 1 (inactive) | 1.12 (inactive) | 5.94% (inactive) | 4.52% (inactive) | 1.09 (inactive) | -0.224 (inactive) | -1.5% (inactive) | -0.2% | 
9 | Nc1nnc(-c2cccc(Cl)c2Cl)c(N)n1 | -0.15 h (inactive) | 90.9% (inactive) and 119% (inactive) and 49.7% (inactive) | 105% and 77.7% and 112% | -5% (inactive) | 1 (inactive) | 1.03 (inactive) | 0.4% (inactive) | -1.64% (inactive) | 0.99 (inactive) | -0.624 (inactive) | 0.7% (inactive) | 0.5% | 
10 | O=C1N(c2ccccc2)c2ccccc2C1(Cc1ccncc1)Cc1ccncc1 | 0.25 h (inactive) | 77.9% (inactive) | 65.3% | -7% (inactive) | 0.9 (inactive) | 0.98 (inactive) | -11.6% (inactive) | -1.18% (inactive) | 0.93 (inactive) | -0.0491 (inactive) | 0.2% (inactive) | 3.8% | 
11 | CCN1CCC[C@H]1CNC(=O)c1c(O)c(Cl)cc(Cl)c1OC | -0.03 h (inactive) | 132% (inactive) and 60.7% (inactive) | 135% and 99% | -2% (inactive) | 1 (inactive) | 0.94 (inactive) | 1.19% (inactive) | 7.6% (inactive) | 0.77 (active) | -0.335 (inactive) | 0.6% (inactive) | 3.4% | 
12 | CCOC(=O)NNc1nncc2ccccc12 |  | 44.2% (inactive) and 101% (inactive) and 89.6% (inactive) | 43.6% and 65.7% and 90.2% |  |  |  |  |  |  |  | 3.8% (inactive) | 5.1% | 22 (inactive)
13 | CC(C)N=C(N)/N=C(\N)Nc1ccc(Cl)cc1 |  | 38.3% (inactive) and -0.12% (active) | 66.1% and 93.4% |  |  |  |  |  |  |  | 1.1% (inactive) | 0.3% | 3 (inactive)
14 | O=c1c(-c2ccc(O)cc2)coc2cc(O)cc(O)c12 | 0 h (inactive) |  |  | -1% (inactive) | 1 (inactive) |  |  |  |  |  | 8.6% (inactive) | -1.1% | 
15 | Cc1c(Nc2ncccc2C(=O)O)cccc1C(F)(F)F |  | 99.9% (inactive) and 46.5% (inactive) | 95.4% and 105% |  |  |  |  |  |  |  | 4.9% (inactive) | -0.2% | 3.67 (inactive)
16 | OCc1cc(C(O)CNCCCCCCOCCCCc2ccccc2)ccc1O (stereo unspecified) | -0.06 h (inactive) | 94.7% (inactive) and 45.6% (inactive) and 21.7% (inactive) | 96% and 67.2% and 65.5% | 2% (inactive) | 1 (inactive) | 0.98 (inactive) | -1.97% (inactive) | -2.76% (inactive) | 1.01 (inactive) | -0.654 (inactive) | 2.7% (inactive) | 0.3% | 
